Molecules are shown by their SMILES. The whole screen tested about 37,000 compounds, of which about 2,800 (7.6%) were called active. Roughly 1% stayed inconclusive and do not appear here. Shown is part of a subset that was picked to be rich in actives. A number with no mark means an inactive call. Cut-off read from the data, not from the text of the source: active = inhibition above about 80%; inconclusive = no clear call, values can overlap the other calls; inactive = below that.

This experiment can be described thus: NOMO-1 AML cell viability reduction, primary screen, STK33 inhibitor project, CellTiter-Glo luminescence (AID 2330). The settings on record: NOMO-1 AML viability, 72 h, stronger effect = higher value, concentration not given here. For orientation: Cellular ATP, detected with luciferase, serves as a proxy for viable cell number.
The term inhibition denotes the relative decrease from the control value, in per cent. For `CC(C)NC(=O)Nc1cccc2c1O[C@H](CN(C)S(=O)(=O)c1ccccc1)[C@@H](C)CN([C@@H](C)CO)C2=O`, the inhibition was 6.74%. With `COc1cc(NC(=O)COc2ccc(Br)cc2)ccc1NC(=O)c1ccccc1Cl` the figure was 13.7%; with `Cc1ccc(S(=O)(=O)N(C)C[C@H]2OCCCC[C@@H](C)Oc3ccc(NS(C)(=O)=O)cc3C(=O)N([C@H](C)CO)C[C@@H]2C)cc1`, 20.5%.

Take `C/C=C(/C)C(=O)O[C@H]1CC(C)(C)C[C@H]2C3=CCC4[C@@]5(C)CC[C@H](O[C@@H]6O[C@H](C(=O)O)[C@@H](O[C@@H]7O[C@H](CO)[C@H](O)[C@H](O)[C@H]7O[C@@H]7O[C@H](CO)[C@@H](O)[C@H](O)[C@H]7O)[C@H](O)[C@H]6O[C@@H]6O[C@@H](C)[C@H](O)[C@@H](O)[C@H]6O)C(C)(C)C5CC[C@@]4(C)[C@]3(C)[C@@H](OC(C)=O)[C@@H](O)[C@@]12COC(C)=O` (some centres not stated): the inhibition is 121% (active).

In the case of `C[C@@H]1CN([C@@H](C)CO)C(=O)Cc2cc(NC(=O)Nc3ccc(F)cc3)ccc2O[C@@H]1CN(C)S(=O)(=O)c1ccccc1`, the inhibition is 20.8%. With `CN1CCN(C(=O)CCc2nc(-c3ccc(Cl)cc3)no2)CC1` the figure was -5.54%; with `CC(=O)c1cccc(NC(=O)CN(C)S(=O)(=O)c2ccc3ccccc3c2)c1`, 19.7%. With `Cc1noc(C)c1NC(=O)N(C)C[C@H]1Oc2ccc(NC(=O)Nc3ccc(C(F)(F)F)cc3)cc2CC(=O)N([C@@H](C)CO)C[C@@H]1C` the figure was 8.18%; with `COc1c2c(cc3occ(-c4ccc5c(c4)OCO5)c(=O)c13)OC(C)(C)C=C2`, 23.7%. With `CC(C)NC(=O)Nc1ccc2c(c1)CC(=O)N([C@H](C)CO)C[C@H](C)[C@H](CN(C)Cc1ccc3c(c1)OCO3)O2` the figure was 14.7%; with `C[C@H]1CN([C@@H](C)CO)C(=O)c2cc(NS(=O)(=O)c3ccc(F)cc3)ccc2O[C@H]1CN(C)CC1CC1`, 16.3%. `Cc1ccc(S(=O)(=O)Nc2ccc3c(c2)C(=O)N([C@@H](C)CO)C[C@@H](C)[C@H](CN(C)Cc2ccc(C(=O)O)cc2)O3)cc1`: the inhibition is 2.99%. To `COc1ccc(CN(C)C[C@H]2Oc3c(NC(=O)C4CCCCC4)cccc3C(=O)N([C@@H](C)CO)C[C@@H]2C)cc1` belongs 15.7%; to `Cc1ccc(C23CC4CC(CC(CN)(C4)C2)C3)cc1C`, 116% (active).

As for `Cc1ccc(S(=O)(=O)N(C)C[C@H]2Oc3ccc(NS(C)(=O)=O)cc3CC(=O)N([C@@H](C)CO)C[C@H]2C)cc1`, the inhibition is 1.2%. With `C[C@H]1CN([C@@H](C)CO)C(=O)Cc2cc(NC(=O)Nc3ccccc3)ccc2O[C@H]1CN(C)Cc1ccncc1` the figure was 19.2%; with `O=C(CSc1nnc(-c2ccncc2)n1-c1ccc(Cl)cc1)Nc1ccc(C(=O)O)cc1`, -34.2%; with `C[C@H](CO)N1C[C@H](C)[C@H](CN(C)Cc2ccc(C(F)(F)F)cc2)Oc2ccc(NS(=O)(=O)c3ccc(Cl)cc3)cc2C1=O`, 58.5%. `C[C@@H]1CN([C@H](C)CO)C(=O)Cc2cc(NC(=O)c3ccncc3)ccc2O[C@@H]1CN(C)Cc1ccncc1`: the inhibition was -19.5%. `CC1(C)C2CC[C@]3(C)C(C(=O)C=C4[C@@H]5C[C@@](C)(C(=O)O)CC[C@]5(C)CC[C@]43C)[C@@]2(C)CC[C@@H]1O` (some centres not stated): the inhibition was 63.8%. To `C[C@H]1CN([C@@H](C)CO)C(=O)Cc2cc(NC(=O)NC3CCCCC3)ccc2O[C@H]1CN(C)S(=O)(=O)c1ccccc1` belongs 0.581%; to `C=C1C(=O)OC2/C=C(\C)CC3C=C(CC/C=C(\C)CCC12)C(=O)O3` (configuration not stated), 114% (active); to `C=C1C(=O)O[C@H]2C3=C(C)C[C@H](OC(C)=O)C[C@]3(C)CC[C@@H]12`, 122% (active). To `CC1(C)CC[C@]2(C(=O)O)CC[C@]3(C)C(=CCC4[C@@]5(C)CC[C@H](OC6O[C@H](CO)[C@@H](O)[C@H](O[C@@H]7O[C@H](CO)[C@@H](O)[C@H](O)[C@H]7O)[C@H]6O)C(C)(C)C5CC[C@]43C)[C@@H]2C1` (some centres not stated) belongs 119% (active); to `CC(=O)N[C@@H](C(=O)O[C@H]1CCC(C)(C)[C@@H]2CCC3=C(COC3=O)[C@@]12C)C(C)C`, 25.2%. Take `Cc1cc(C)c(OCC(=O)Nc2cccnc2)c(Br)c1`: the inhibition was 5.52%. With `C[C@@H]1CN([C@H](C)CO)C(=O)c2cc(NC(=O)Cc3ccccc3)ccc2O[C@H]1CN(C)S(=O)(=O)c1cn(C)cn1` the figure was 4.97%; with `CC1(C)Cc2c(sc3ncn4nc(COc5ccc(Cl)cc5)nc4c23)C(C)(C)N1`, 142% (active); with `COc1ccc(NC(=O)Nc2ccc3c(c2)CC(=O)N([C@H](C)CO)C[C@H](C)[C@H](CN(C)S(=O)(=O)c2ccc(OC)cc2)O3)cc1`, 23.1%. Turning to `COc1ccc(CNC(=O)c2c(C)oc3c2cc(OC(C)=O)c2ccccc23)cc1`, the inhibition is 43%. To `C[C@H](CO)N1C[C@H](C)[C@H](CN(C)S(C)(=O)=O)Oc2ccc(NC(=O)Nc3ccc(F)cc3)cc2C1=O` belongs 14.7%; to `CC1OC(OC2C(OC3C(O[C@H]4CC[C@@]5(C)C(CC[C@]6(C)C5CC=C5[C@@H]7CC(C)(C)C[C@@H](O)[C@]7(C)CC[C@]56C)C4(C)C)OC(C(=O)O)C(O)C3O)OC(CO)C(O)C2O)C(O)C(O)C1O` (some centres not stated), 25.4%.

With `C[C@H](CO)N1C[C@H](C)[C@H](CN(C)S(=O)(=O)c2ccc(Cl)cc2)Oc2ccc(NC(=O)C3CCCCC3)cc2C1=O`, the inhibition was 7.26%. To `C[C@@H]1CN([C@H](C)CO)C(=O)c2cccc(NC(=O)Nc3ccc(F)cc3)c2O[C@@H]1CN(C)Cc1ccc(C(F)(F)F)cc1` belongs 35.7%; to `O=C(c1ccc(Cl)cc1)n1c(=O)oc2cc(Cl)ccc21`, 132% (active); to `C[C@H]1CN([C@@H](C)CO)C(=O)c2cc(NC(=O)CCN3CCOCC3)ccc2O[C@@H]1CN(C)C(=O)Nc1ccc(C(F)(F)F)cc1`, 22.5%.

For `COc1ccc(S(=O)(=O)Nc2ccc3c(c2)C(=O)N([C@@H](C)CO)C[C@@H](C)[C@H](CN(C)S(=O)(=O)c2cccs2)O3)cc1`, the inhibition is -10.4%. As for `C=C1CCC(C)C(C)(CCC2=CC(OC)OC2=O)C/C=C\C=C\1C(=O)O` (configuration not stated), the inhibition is 9.74%.

On to `COc1ccc(S(=O)(=O)Nc2cccc3c2O[C@@H](CN(C)S(=O)(=O)c2c(C)noc2C)[C@@H](C)CN([C@H](C)CO)C3=O)cc1`, for which the inhibition is 0.67%. To `CC(C)NC(=O)Nc1ccc2c(c1)CC(=O)N([C@H](C)CO)C[C@@H](C)[C@@H](CN(C)Cc1ccc(C(=O)Nc3ccccc3N)cc1)O2` belongs 60.7%; to `Cc1cccc(NC(=O)CSc2nnc(-c3ccccc3)n2C2CCCCC2)c1C`, 22.3%. To `C[C@H]1CN([C@@H](C)CO)C(=O)c2cccc(NC(=O)CCCCCC(=O)Nc3ccccc3N)c2O[C@@H]1CN(C)CC1CCCCC1` belongs 139% (active); to `CCOc1ccc(NC(=O)C2CC(=O)n3c(nc4ccccc43)N2)cc1` (configuration not stated), 2.2%. For the compound `COC(=O)c1cc(OC)c(OC)cc1NC(=O)COc1ccc(Cl)cc1`, the inhibition is 15.1%. With `COc1cc(O)c2c(=O)c(O[C@@H]3O[C@@H](CO)[C@H](O)[C@H]3O[C@@H]3O[C@@H](C)[C@H](O)[C@@H](O)[C@H]3O)c(-c3ccc(O)cc3)oc2c1` the figure was 16.7%; with `C[C@@H]1CN([C@H](C)CO)C(=O)c2cccc(NC(=O)c3nc4ccccc4s3)c2O[C@H]1CN(C)S(=O)(=O)c1ccc(Cl)cc1`, 61.5%. To `CC(C)NC(=O)N(C)C[C@H]1Oc2c(NS(=O)(=O)c3cccs3)cccc2C(=O)N([C@H](C)CO)C[C@H]1C` belongs -11.8%; to `CN1C(=O)CC(c2ccccc2)C1=O` (configuration not stated), 14.7%; to `CCN(CC)C(=O)c1ccc(O)c(OC)c1`, -13.3%. To `C[C@H]1CN([C@@H](C)CO)C(=O)c2cc(NC(=O)Nc3ccccc3)ccc2O[C@H]1CN(C)S(C)(=O)=O` belongs 15.5%; to `CCOC(=O)c1c(CN2CCOCC2)nc2c3ccccc3ccn12`, -2.66%; to `O=C(CC(C(=O)O)N1CCNCC1)Nc1cccc(Cl)c1` (configuration not stated), 9.13%.

As for `Cc1ccc2nc(C)c3c(c2c1)N(c1ccccc1)CC3`, the inhibition was 122% (active). To `C[C@H]1CN([C@@H](C)CO)C(=O)c2cc(NC(=O)Nc3ccc4c(c3)OCO4)ccc2O[C@H]1CN(C)S(=O)(=O)c1ccc(F)cc1` belongs 18.9%; to `C[C@@H]1CN([C@H](C)CO)C(=O)Cc2cc(NC(=O)CCCN(C)C)ccc2O[C@@H]1CN(C)Cc1ccc(Oc2ccccc2)cc1`, 19.5%. With `COc1ccc(S(=O)(=O)N(C)C[C@H]2Oc3ccc(N(C)C)cc3C(=O)N([C@@H](C)CO)C[C@@H]2C)cc1` the figure was 11.7%. With `O=C(NCCN1CCCCC1)Nc1cccc(Cl)c1` the figure was 6.03%.

As to `C[C@@H]1CN([C@@H](C)CO)C(=O)Cc2cc(NC(=O)Nc3ccccc3)ccc2O[C@@H]1CN(C)S(=O)(=O)c1ccc(F)cc1`, the inhibition was 14.1%. To `COc1cc(O)cc(C)c1C(=O)OC1C(CO)OC(n2ccc(=O)[nH]c2=O)C1OC(C)=O` (configuration not stated) belongs 6.97%; to `COC(=O)C1=CO[C@@H](O[C@@H]2O[C@H](CO)[C@@H](O)[C@H](O)[C@H]2O)[C@@H]2[C@@](C)(O)[C@@H](OC(=O)/C=C/c3ccc(OC)c(OC)c3)C[C@]12O`, 11.5%. To `COc1ccc(NC(=O)N(C)C[C@@H]2OCCCC[C@@H](C)Oc3ccc(NC(=O)NC4CCCCC4)cc3C(=O)N([C@H](C)CO)C[C@@H]2C)cc1` belongs -2.15%. To `C[C@H]1O[C@@H](O[C@H]2[C@@H](O)C[C@H](O[C@H]3[C@@H](O)C[C@H](O[C@H]4CC[C@]5(C)C6C[C@@H](O)[C@]7(C)[C@@H](C8=CC(=O)OC8)CC[C@]7(O)C6CC[C@@H]5C4)O[C@@H]3C)O[C@@H]2C)C[C@H](O)[C@@H]1O` (some centres not stated) belongs 112% (active).

(Values after PubChem BioAssay AID2330 (Broad Institute, 2010).)
